# Source: the supplement of paper PMC10849652
# Of roughly 7,900 targets only a part is listed; those with a hit were picked by preference. About 0.6% of all pairs of compound and target were hits. Unmarked numbers belong to inactive results.
# Legend:
# Experiment in all cases: log2 fold change, soluble protein after heating vs DMSO (PISA); higher = thermal stabilisation; K562 cells, 10 uM, 30 min; active = over 0.2 and 3.5 SD of the protein, either way, in both replicates (recomputed)
# [1] = compound: COC1=CC=C(C=C1)CN2C=CC3=C2C=C(C=C3)C(=O)NO
# Procedure, shortened: (§1)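 K562 cells at 2×10^6 cells/mL were treated for 30 min with 10 μM compound, and aliquots were heated for 3 min over 48°C-58°C before pooling. Extraction used PBS with 0.5% NP-40 at 4°C, and soluble protein was the supernatant after 21,000xg for 90 min, measured by TMTpro 16plex LC-MS/MS with channel sums equalised. Thermal stability values, relative to control samples and from duplicates, are log2 fold changes.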
# [2] = compound: CON(C)C(=O)N1N=C(c2cc(F)ccc2F)S[C@@]1(CCCN)c1ccccc1 [filanesib]
# Procedure, shortened: as §1
# [3] = compound: CO[C@H]1C[C@@H]2CC[C@@H](C)[C@@](O)(O2)C(=O)C(=O)N2CCCC[C@H]2C(=O)O[C@H]([C@H](C)C[C@@H]2CC[C@H](n3cnnn3)[C@H](OC)C2)CC(=O)[C@H](C)/C=C(\C)[C@@H](O)[C@@H](OC)C(=O)[C@H](C)C[C@H](C)/C=C/C=C/C=C/1C [zotarolimus]
# Procedure, shortened: as §1
# [4] = compound: COc1cc(C(=O)O)ccc1NC(=O)[C@@H]1N[C@@H](CC(C)(C)C)[C@](C#N)(c2ccc(Cl)cc2F)[C@H]1c1cccc(Cl)c1F [idasanutlin]
# Procedure, shortened: as §1
# [5] = compound: COc1cc(Nc2ncc3c(n2)-c2ccc(Cl)cc2C(c2c(F)cccc2OC)=NC3)ccc1C(=O)O [alisertib]
# Procedure, shortened: as §1
# [6] = compound: COc1cc2nc(-c3cc(F)ccc3O)nc(N[C@@H]3CNC[C@H]3C(C)(C)O)c2cc1OC
# Procedure, shortened: as §1
# [7] = compound: COc1cc2ncnc(Nc3ccc(F)c(Cl)c3)c2cc1OCCCN1CCOCC1 [gefitinib]
# Procedure, shortened: as §1
# [8] = compound: COc1cccc2cc(-c3nc([C@H]4CC[C@H](C(=O)O)CC4)n4ncnc(N)c34)[nH]c12
# Procedure, shortened: as §1
# [9] = compound: CS(=O)(=O)CCNCc1ccc(-c2ccc3ncnc(Nc4ccc(OCc5cccc(F)c5)c(Cl)c4)c3c2)o1 [lapatinib]
# Procedure, shortened: as §1
# [10] = compound: CS(=O)(=O)N1CCN(Cc2cc3nc(-c4cccc5[nH]ncc45)nc(N4CCOCC4)c3s2)CC1 [pictilisib]
# Procedure, shortened: as §1
# Sequence of UniProt Q6P3S6 (Q6P3S6 whole entry, looked up): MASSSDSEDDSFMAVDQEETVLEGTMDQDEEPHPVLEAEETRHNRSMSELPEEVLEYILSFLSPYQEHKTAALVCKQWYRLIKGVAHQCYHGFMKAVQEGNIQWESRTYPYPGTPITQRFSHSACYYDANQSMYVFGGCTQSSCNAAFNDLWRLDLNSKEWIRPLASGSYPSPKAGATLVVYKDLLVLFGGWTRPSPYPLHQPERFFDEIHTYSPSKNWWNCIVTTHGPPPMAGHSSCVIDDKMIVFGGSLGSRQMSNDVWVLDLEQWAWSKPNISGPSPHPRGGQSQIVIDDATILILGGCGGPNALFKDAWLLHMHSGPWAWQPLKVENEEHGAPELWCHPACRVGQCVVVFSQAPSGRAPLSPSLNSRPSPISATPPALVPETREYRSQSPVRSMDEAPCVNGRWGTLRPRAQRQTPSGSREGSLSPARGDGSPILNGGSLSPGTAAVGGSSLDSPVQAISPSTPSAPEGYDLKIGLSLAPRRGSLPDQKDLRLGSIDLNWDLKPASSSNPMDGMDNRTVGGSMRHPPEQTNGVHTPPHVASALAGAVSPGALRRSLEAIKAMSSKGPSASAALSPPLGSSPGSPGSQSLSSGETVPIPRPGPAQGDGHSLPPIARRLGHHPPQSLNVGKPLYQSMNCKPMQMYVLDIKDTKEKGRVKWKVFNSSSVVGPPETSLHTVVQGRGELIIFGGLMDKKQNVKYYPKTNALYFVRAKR
# Sequence of UniProt P48507 (P48507 whole entry, looked up): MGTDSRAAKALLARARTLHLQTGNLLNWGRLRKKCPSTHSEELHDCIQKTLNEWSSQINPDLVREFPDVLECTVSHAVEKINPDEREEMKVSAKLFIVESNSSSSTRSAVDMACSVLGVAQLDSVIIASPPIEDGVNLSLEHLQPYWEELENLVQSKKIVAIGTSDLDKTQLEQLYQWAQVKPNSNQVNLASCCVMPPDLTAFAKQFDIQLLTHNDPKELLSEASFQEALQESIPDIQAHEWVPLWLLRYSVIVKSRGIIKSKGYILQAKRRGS
# Sequence of UniProt P31943 (P31943 whole entry, looked up): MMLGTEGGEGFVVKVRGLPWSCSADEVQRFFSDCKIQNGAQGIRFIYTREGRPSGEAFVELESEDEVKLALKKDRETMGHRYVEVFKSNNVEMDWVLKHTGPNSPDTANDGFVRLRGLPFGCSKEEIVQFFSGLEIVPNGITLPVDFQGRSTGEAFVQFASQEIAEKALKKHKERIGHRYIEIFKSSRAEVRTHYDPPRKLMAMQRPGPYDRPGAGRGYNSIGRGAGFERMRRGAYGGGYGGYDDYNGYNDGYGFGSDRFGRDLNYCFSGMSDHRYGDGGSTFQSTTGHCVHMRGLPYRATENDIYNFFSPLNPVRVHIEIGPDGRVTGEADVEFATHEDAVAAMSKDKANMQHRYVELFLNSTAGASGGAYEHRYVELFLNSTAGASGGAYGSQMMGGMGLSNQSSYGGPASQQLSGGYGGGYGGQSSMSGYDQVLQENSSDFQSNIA
# Sequence of UniProt Q92538 (Q92538 whole entry, looked up): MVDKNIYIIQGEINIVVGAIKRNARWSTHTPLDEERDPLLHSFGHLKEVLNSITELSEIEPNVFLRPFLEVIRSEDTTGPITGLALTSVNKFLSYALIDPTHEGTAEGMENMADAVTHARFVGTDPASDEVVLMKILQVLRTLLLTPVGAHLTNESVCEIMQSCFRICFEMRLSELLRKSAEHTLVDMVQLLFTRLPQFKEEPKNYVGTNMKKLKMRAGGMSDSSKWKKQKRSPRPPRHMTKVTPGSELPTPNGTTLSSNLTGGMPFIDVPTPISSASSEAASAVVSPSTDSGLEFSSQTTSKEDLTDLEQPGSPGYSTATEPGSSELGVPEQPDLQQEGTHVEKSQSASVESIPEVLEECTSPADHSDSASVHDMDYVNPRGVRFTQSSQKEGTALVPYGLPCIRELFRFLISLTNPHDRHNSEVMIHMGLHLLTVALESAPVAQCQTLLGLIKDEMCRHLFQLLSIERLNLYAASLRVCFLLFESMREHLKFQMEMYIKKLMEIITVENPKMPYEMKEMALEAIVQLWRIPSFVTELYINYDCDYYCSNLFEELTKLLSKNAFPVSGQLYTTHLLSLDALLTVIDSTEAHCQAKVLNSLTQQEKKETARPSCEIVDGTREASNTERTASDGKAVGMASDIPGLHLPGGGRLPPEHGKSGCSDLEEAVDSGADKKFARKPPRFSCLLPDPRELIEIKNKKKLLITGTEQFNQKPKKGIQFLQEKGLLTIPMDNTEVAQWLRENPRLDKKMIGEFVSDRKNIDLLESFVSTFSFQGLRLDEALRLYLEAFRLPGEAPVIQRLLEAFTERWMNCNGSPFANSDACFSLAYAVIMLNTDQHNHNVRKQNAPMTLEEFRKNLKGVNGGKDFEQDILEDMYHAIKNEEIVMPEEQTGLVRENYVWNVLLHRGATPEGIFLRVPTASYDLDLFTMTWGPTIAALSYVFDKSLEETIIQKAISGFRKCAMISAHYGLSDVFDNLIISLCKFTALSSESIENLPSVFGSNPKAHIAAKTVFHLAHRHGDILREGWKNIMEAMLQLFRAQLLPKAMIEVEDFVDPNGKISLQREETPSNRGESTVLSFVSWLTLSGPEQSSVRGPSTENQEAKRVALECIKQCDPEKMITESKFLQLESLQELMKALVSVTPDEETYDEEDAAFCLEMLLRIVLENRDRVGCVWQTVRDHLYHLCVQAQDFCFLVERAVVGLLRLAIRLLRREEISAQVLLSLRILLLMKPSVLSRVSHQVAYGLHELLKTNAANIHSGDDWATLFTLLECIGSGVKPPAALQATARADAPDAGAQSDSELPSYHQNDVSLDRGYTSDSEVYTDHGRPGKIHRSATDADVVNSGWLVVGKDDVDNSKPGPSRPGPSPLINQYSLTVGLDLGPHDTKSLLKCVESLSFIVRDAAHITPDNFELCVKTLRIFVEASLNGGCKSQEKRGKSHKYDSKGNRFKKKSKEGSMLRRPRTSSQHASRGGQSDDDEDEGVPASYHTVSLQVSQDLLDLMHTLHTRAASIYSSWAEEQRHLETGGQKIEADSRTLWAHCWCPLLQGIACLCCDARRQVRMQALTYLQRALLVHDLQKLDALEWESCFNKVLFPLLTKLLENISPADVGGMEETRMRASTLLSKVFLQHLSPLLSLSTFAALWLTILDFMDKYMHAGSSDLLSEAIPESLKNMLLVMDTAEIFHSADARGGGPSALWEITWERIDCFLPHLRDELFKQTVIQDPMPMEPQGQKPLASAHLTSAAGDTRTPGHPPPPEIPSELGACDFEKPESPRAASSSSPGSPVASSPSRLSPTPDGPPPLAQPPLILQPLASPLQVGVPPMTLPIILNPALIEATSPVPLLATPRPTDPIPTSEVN
# Sequence of UniProt P49448 (P49448 whole entry, looked up): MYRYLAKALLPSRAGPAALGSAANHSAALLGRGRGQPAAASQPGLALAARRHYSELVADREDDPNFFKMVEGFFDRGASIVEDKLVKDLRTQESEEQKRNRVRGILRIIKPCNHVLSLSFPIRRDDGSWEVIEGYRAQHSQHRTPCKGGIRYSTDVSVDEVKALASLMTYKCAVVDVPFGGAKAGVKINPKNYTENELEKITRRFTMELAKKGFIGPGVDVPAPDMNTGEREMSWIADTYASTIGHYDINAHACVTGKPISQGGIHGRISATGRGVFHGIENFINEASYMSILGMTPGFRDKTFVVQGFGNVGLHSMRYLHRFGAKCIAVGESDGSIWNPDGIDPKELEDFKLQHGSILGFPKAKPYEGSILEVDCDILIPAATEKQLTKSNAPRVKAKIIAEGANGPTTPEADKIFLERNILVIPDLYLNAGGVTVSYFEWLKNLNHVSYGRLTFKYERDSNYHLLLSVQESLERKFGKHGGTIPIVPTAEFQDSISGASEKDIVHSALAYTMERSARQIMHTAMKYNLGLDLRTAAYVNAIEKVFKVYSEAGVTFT
# Sequence of UniProt Q92664 (Q92664 whole entry, looked up): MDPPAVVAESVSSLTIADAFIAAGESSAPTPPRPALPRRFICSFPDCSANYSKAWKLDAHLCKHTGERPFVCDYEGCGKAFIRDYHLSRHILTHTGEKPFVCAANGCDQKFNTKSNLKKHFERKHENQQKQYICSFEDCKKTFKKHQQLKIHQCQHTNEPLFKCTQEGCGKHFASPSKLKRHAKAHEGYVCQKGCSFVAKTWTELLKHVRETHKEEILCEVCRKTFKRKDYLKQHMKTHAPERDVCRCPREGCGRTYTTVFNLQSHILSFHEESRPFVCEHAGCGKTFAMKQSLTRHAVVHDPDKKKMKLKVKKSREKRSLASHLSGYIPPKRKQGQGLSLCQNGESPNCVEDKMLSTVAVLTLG
# Sequence of UniProt P07686 (P07686 whole entry, looked up): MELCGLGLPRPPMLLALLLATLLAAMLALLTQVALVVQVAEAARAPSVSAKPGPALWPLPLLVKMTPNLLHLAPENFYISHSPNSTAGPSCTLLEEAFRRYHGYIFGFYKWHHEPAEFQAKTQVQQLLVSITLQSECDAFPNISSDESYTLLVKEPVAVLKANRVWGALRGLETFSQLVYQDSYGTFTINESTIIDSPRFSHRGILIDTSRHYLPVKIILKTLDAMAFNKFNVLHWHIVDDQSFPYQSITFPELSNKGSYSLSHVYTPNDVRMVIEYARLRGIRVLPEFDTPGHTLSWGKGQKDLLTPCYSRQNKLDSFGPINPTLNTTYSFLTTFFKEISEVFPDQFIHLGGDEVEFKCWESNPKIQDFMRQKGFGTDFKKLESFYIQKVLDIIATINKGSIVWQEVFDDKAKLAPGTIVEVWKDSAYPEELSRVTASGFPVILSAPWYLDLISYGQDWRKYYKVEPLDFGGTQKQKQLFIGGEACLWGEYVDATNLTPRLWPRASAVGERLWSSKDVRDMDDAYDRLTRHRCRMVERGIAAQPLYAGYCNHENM
# Sequence of UniProt Q8WXD5 (Q8WXD5 whole entry, looked up): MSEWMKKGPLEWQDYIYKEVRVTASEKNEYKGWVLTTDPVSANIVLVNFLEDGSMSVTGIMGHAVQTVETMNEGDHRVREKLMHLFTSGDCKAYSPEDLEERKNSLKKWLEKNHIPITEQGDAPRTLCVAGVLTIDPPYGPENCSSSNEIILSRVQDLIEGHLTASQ
Target,log2 fold change [1],log2 fold change [2],log2 fold change [3],log2 fold change [4],log2 fold change [5],log2 fold change [6],log2 fold change [7],log2 fold change [8],log2 fold change [9],log2 fold change [10]
HMGN1 (UniProt P05114),0.01,0.044,-0.034,0.026,-0.04,0.059,-0.07,0.026,-0.09,-0.003
GDI1 (UniProt P31150),-0.073,-0.043,0.01,-0.056,-0.067,0.045,-0.011,0.037,-0.032,-0.006
FBXO7 (UniProt Q9Y3I1),0.037,-0.069,-0.026,-0.04,-0.082,0.082,-0.023,0.011,-0.082,0.036
GEMIN6 (UniProt Q8WXD5),0.001,0.005,0.154,0.071,-0.019,0.006,-0.003,0.096,-0.077,0.064
IDI1 isoform 2 (UniProt Q13907),-0.314 (active),0.026,0.033,-0.006,-0.003,0.007,0.024,0.039,-0.014,0.089
FBXO42 (UniProt Q6P3S6),-0.037,0.011,0.025,0.009,0.047,-0.054,0.036,0.07,0.063,-0.088
HSD17B12 (UniProt Q53GQ0),0.069,-0.013,0.03,-0.169,0.003,0.135,0.103,0.045,0.369 (active),0.102
HSPA8 (UniProt E9PK54),0.011,0.033,-0.015,-0.037,-0.186,-0.208,-0.077,-0.002,0.17,-0.071
IGF2BP2 (UniProt Q9Y6M1),-0.111,0.301,0.104,0.136,-0.103,-0.105,0.007,-0.113,0.046,-0.043
IFT74 (UniProt Q96LB3),0.083,-0.014,0.019,-0.058,-0.102,0.339,0.035,0.024,-0.025,0.052
HIC2 (UniProt Q96JB3),-0.067,0.226,-0.012,0.238,-0.057,-0.386,-0.073,-0.066,0.207,-0.052
GBF1 (UniProt Q92538),-0.005,0.038,0.008,-0.037,-0.013,0.025,-0.012,-0.054,-0.036,-0.036
GOPC (UniProt Q9HD26),-0.059,0.259,0.329,0.007,-0.026,0.668 (active),0.137,-0.146,0.15,0.08
HP1BP3 (UniProt Q5SSJ5),0.041,0.145,-0.003,0.095,-0.069,-0.053,0.154,-0.024,0.044,0.04
GCLM (UniProt P48507),0.066,-0.004,0.071,-0.124,-0.003,0.026,0.06,-0.057,0.011,0.046
HDHD2 (UniProt Q9H0R4),0.048,-0.097,-0.027,0.006,-0.06,-0.007,0.024,0.085,-0.03,-0.011
FLNA (UniProt P21333),0.042,0.026,0.043,-0.066,0.036,0.039,0.03,-0.095,-0.049,0.031
HEXB (UniProt P07686),0.012,-0.092,-0.042,0.018,-0.058,0.017,0.005,0.044,-0.001,0.021
HECTD1 (UniProt Q9ULT8),-0.039,0.091,0.023,0.047,0.087,-0.04,-0.016,-0.132,0.096,0.02
GTF3A (UniProt Q92664),0.092,-0.138,0.067,-0.018,0.014,-0.225,-0.139,-0.006,0.099,-0.042
GALNT11 (UniProt Q8NCW6),-0.012,-0.028,-0.019,-0.042,0,0.052,0.013,0.062,-0.011,0.026
FUT8 (UniProt Q9BYC5),-0.156,-0.043,-0.019,-0.066,0.022,–,0.084,-0.03,–,-0.032
GTPBP6 (UniProt O43824),-0.105,0.049,0.061,0.018,-0.217,–,-0.146,0,–,-0.012
IFT80 isoform 3 (UniProt Q9P2H3),-0.128,-0.043,0.003,-0.066,-0.039,0.01,-0.07,0.04,-0.038,0.034
FIS1 (UniProt Q9Y3D6),-0.016,-0.008,0.153,-0.047,-0.034,0.061,-0.025,0.069,0.008,0.071
HIKESHI (UniProt Q53FT3),-0.051,-0.063,0.026,-0.05,-0.076,0.067,0.011,0.009,-0.021,-0.004
GLUD2 (UniProt P49448),-0.041,-0.032,0.123,-0.07,-0.06,-0.003,0.061,0.023,0.191,0.216
GMEB1 (UniProt Q9Y692),0.049,0.205,0.042,0.027,-0.041,-0.042,-0.049,0.008,0.031,-0.087
HNRNPH1 (UniProt P31943),0.069,0,0.091,0.048,0.028,-0.192,-0.015,0.068,0.046,-0.135
FBL (UniProt P22087),-0.154,0.664,0.034,0.441,0.006,0.077,0.059,-0.069,0.11,-0.093
